Data on 87 compounds can be found in PubChem BioAssay AID1053197 (The Scripps Research Institute Molecular Screening Center, 2014).

About 2,600 (0.7%) of roughly 370,000 compounds were called active. Many of the other results were omitted from the sample, so actives are more common in it than they were. Values without a mark were called inactive.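 Rule for the calls: active = inhibition above a cutoff: mean of compounds within the control limits plus 3 SD of those (cut at about 17% in these data); inactive = the rest.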

For this assay, the target named is Sialate O-acetylesterase (Homo sapiens) (UniProt Q9HAT2). Description: blockers of sialate O-acetylesterase activity-probe labeling – biochemical, fluorescence polarization, FP-Rh probe, 1536-well HTS, primary screen (AID 1053197).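 Note: 0% = plate median of compound wells and 100% = probe without SIAE protein.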 Particulars: SIAE FP-Rh probe binding, at 9.66 µM, hits give high values. Background: Polarisation of emitted light reports the rotation of a fluorescent probe.
Sialate O-acetylesterase (Homo sapiens), sequence (Q9HAT2 whole entry, looked up): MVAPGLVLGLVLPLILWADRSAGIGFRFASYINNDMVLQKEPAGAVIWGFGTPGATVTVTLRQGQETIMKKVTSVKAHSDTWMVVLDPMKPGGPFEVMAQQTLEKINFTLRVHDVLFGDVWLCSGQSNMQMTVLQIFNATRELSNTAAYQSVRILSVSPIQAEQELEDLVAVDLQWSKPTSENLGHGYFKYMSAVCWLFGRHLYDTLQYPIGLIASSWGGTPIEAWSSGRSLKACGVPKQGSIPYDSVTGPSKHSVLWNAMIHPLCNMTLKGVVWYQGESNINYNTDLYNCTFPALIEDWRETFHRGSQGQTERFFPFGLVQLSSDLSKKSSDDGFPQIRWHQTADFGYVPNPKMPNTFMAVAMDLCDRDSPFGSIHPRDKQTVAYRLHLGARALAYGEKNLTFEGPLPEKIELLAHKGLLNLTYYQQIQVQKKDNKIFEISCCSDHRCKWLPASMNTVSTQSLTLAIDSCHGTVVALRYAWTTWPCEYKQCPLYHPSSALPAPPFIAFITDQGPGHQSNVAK
Turning to `CCOC(=O)c1nnn(-c2nonc2OC)c1-c1ccccc1`, the inhibition (in general, the drop in the measured response relative to a control, in per cent) is 1.88%.

Regarding `COC(=O)[C@]12C[C@H](CC(=O)NCc3cccs3)C(=O)N(CCc3ccc(OC)c(OC)c3)C1=C[C@H](C(C)C)O[C@@H]2C1CC1`, the inhibition was 9.66%. For `CC1CC(C)CN(C(=O)CSc2nnc(CSc3ncccn3)n2C)C1` (configuration not stated) the value was -4.27%; for `COc1ccc2[nH]c(=S)cc(C)c2c1`, 23.9% (active). For `O=C(NCCC1=CCCCC1)C1CCN(S(=O)(=O)c2ccc(Cl)s2)CC1` the value was -2.35%.

In the case of `O=C(CC[C@H]1O[C@@H](n2ccc(=O)[nH]c2=O)[C@H](O)[C@@H]1O)N[C@H](Cc1ccccc1)C(=O)NCCCN1CCCC1=O`, the inhibition was 47.1% (active). For `CN(C)S(=O)(=O)c1ccc(NC(=O)COC(=O)c2n[nH]c3ccccc23)cc1` the value was -22.8%; for `Cc1cccc(C)c1NC(=O)CN(C)C(=O)CCC(=O)c1ccccc1`, 19.1% (active); for `COc1cccc(/C=C2\CC3(OC(C)=O)CCCN2C3)c1` (configuration not stated), 5.6%. Turning to `O=C1CC(c2ccccc2)=NN1c1ccc([N+](=O)[O-])cc1`, the inhibition is 19.8% (active). The same measure for `NS(=O)(=O)c1ccc(NC(=S)NC(=O)c2cccnc2)cc1`: 1.85%.

In the case of `O=C(Nc1ccc(Br)cc1)OCCN1C(=O)CCC12CCC(c1ccccc1)CC2` (configuration not stated), the inhibition is 2.49%. The same measure for `O=C(Nc1ccccc1N1CCCC1)c1ccc(F)c(S(=O)(=O)N2CCOCC2)c1`: 20.5% (active); for `O=C(NCC1COc2ccccc2O1)c1ccc(NC(=O)c2cc(F)ccc2F)cc1` (configuration not stated): -1.61%. The same measure for `CCOc1ccc(Oc2c(Cl)cnn(-c3ccc(C)cc3)c2=O)cc1`: -1.82%; for `CCCCC(=O)N[C@@H]1CC[C@@]23CCCN2C(=O)CCC[C@H]3[C@H]1C`: -5.34%. For `O=C(NCc1ccc(Cl)cc1)C1CCCN(c2nc3ccccc3o2)C1` (configuration not stated) the value was 1.99%.

With `COc1ccc(C2Nc3ccccc3C(=O)N2Cc2cccs2)cc1COc1c(C)cccc1C` (configuration not stated), the inhibition was -4.49%.

On to `O=C(NC1CCCCN(Cc2ccc(Cl)cc2)C1=O)c1ccc(Br)cc1` (configuration not stated), for which the inhibition is -3.06%. Take `CCOC(=O)C(=O)N(Cc1ccccc1)c1ccccc1C(=O)Nc1cc(OC)ccc1OC`: the inhibition was -7.2%. For `COc1ccc(-c2ccc3nnc(SCC(=O)Nc4ccc(NC(C)=O)cc4)n3n2)cc1` the value was -23.3%; for `Cn1cccc1/C=N/NC(=O)CNc1cccc2ccccc12`, 18.6% (active). In the case of `O=C(O)/C(=C/c1cccnc1)NC(=O)c1ccccc1`, the inhibition is 5.04%. Take `O=C(Nc1cc(Cl)cc(Cl)c1)OCCN1CCCC12CCC(c1ccccc1)CC2` (configuration not stated): the inhibition was -10.1%. The same measure for `Cc1cccc(C2c3c(n(C)c(=O)n(C)c3=O)N=C3c4ccccc4C(=O)C32)c1` (configuration not stated): 17.7% (active). For `CC(=O)N1CCc2cc(S(=O)(=O)NCCC(=O)N3CCCC3)ccc21` the value was -1.37%; for `FC(F)(F)c1cccc(NC(=S)OC2CCC23CCC(c2ccccc2)CC3)c1` (configuration not stated), -8.64%. Turning to `CCOC(=O)[C@@]12CN(C(=O)OC(C)(C)C)CC=C1N(Cc1ccc(OC)cc1)C(=O)[C@H]2CC(=O)NCc1ccc(OC)c(OC)c1`, the inhibition was 4.2%.

For the compound `Cc1nc(-c2ccc(F)cc2)c(CC(=O)N(C)CC(=O)Nc2c(C)cccc2C)s1`, the inhibition was -6.4%. For `Cn1c(NN)nc2sc3c(c2c1=O)CCC3` the value was 41.8% (active). The same measure for `CC(=O)Nc1ccc(S(=O)(=O)Nc2ccc(N3CCCCC3)cc2)cc1`: 22.2% (active); for `Cc1cc(C)n2ncc(C(=O)Nc3ccc4c(c3)OCCO4)c2n1`: 13.6%. For `Cc1c[nH]c2cccc(-c3ccc(Cl)cc3)c12` the value was 4.94%; for `CC(c1ccc(N)cc1)c1cn(C)c2ccccc12` (configuration not stated), 10.7%; for `Cc1ccc(S(=O)(=O)N2CCC(C(=O)OCC(=O)N(C)c3ccccc3)CC2)cc1C`, -1.79%.

For the compound `Cc1cc(C)cc(C(=O)NCC(=O)OCC(=O)N2CCCCC2)c1`, the inhibition is 2%. The same measure for `CC(C)(C)c1cnnn1-c1ccc([N+](=O)[O-])cc1`: -4.05%; for `O=C(CSc1nnc(-c2ccccc2)n1Cc1ccco1)Nc1ccccc1-c1ccccc1`: -6.96%. For `CCOc1cc(N2CCOCC2)c(OCC)cc1NC(=O)COc1cccc2cccnc12` the value was 25.5% (active). The same measure for `CC(c1c[nH]c2ccccc12)c1c(-c2ccccc2)n(C)c2ccccc12` (configuration not stated): 10.3%; for `COC(=O)[C@]12C[C@H](CC(=O)NCc3ccccc3)C(=O)N(Cc3ccccc3)C1=C[C@H](COCc1ccccc1)O[C@@H]2C`: -4.26%; for `COc1ccc(Cn2cc(COC(=O)N(C)Cc3ccccc3)nn2)cc1`: 0.99%. For the compound `Cc1ccc(N=C2NC(=O)/C(=C/C=C/c3ccco3)S2)cc1C`, the inhibition is 27.6% (active). For `COC(=O)C[C@@H]1CC[C@H]2[C@@H](COc3ccc(NS(=O)(=O)CC(F)(F)F)cc3C(=O)N2C)O1` the value was 8.2%; for `COC(=O)C1CN(Cc2ccc(F)cc2)CCS(=O)(=O)N1Cc1ccc(Cl)cc1` (configuration not stated), -1.35%; for `Oc1ccc(CNc2ccccc2O)cc1`, 21.1% (active). Turning to `N#CC(C(N)=O)=C1CCC2(CC1)OCCCCO2`, the inhibition is -1.29%.

In the case of `CN1[C@H](Cc2ccccc2)COc2cccc(N3CCSCC3)c2S1(=O)=O`, the inhibition is -5.79%.

On to `COc1cc(C(=O)Nn2c(CC(C)C)nc3ccccc3c2=O)cc(OC)c1OC`, for which the inhibition is -1.34%.

On to `O=C(NCc1cccs1)C1CCN(S(=O)(=O)c2ccccc2[N+](=O)[O-])CC1`, for which the inhibition is -0.55%. Take `CCn1c(=S)[nH]c2cc(S(=O)(=O)N3CCOCC3)ccc21`: the inhibition is -1%. For `C=CCN1C(=O)[C@H](CC(=O)NCCCN2CCCC2=O)[C@@]2(C(=O)OCC)CCCC=C12` the value was 4.17%; for `Cc1ccccc1OCC(=O)NCC(=O)OCC(=O)c1ccc2ccccc2c1`, -1.57%. For `CCOC(=O)C(=O)C1C(=O)Nc2ccccc21` (configuration not stated) the value was 20.6% (active); for `Nc1cccc(S(=O)(=O)Nc2ccc(SC(F)F)cc2)c1`, -5.85%.

In the case of `CCn1c(SCC(C)=O)nc2sc3c(c2c1=O)CCCC3`, the inhibition was 0.4%. For the compound `CCC(=O)N1CCC(C(N)=O)(N2CCCCC2)CC1`, the inhibition is -0.17%. The same measure for `NNC(=O)c1oc2nc(-c3ccccc3)cc(-c3ccco3)c2c1N`: 19.6% (active); for `Cc1nc(NC(=O)C(C)(C)C)sc1[N+](=O)[O-]`: -3.66%. The same measure for `CC(NCc1ccco1)C(=O)N1CCCCC1` (configuration not stated): 5.06%; for `C#CCCN([C@H](C(=O)OC)C(C)C)S(=O)(=O)c1ccc(F)cc1Br`: 0.24%. The same measure for `NS(=O)(=O)c1ccc(NC(=O)COC(=O)c2c3c(nc4ccccc24)/C(=C\c2ccc4c(c2)OCO4)CCC3)cc1`: 43.9% (active); for `C[C@H](C(=O)N(C)c1ccccc1)[C@@H](O)c1ccc2ccccc2c1`: 3.1%. Consider `C[C@H]1[C@H](NC(=O)c2cccc(N(C)C)c2)CC[C@@]23CCCN2C(=O)CCC[C@@H]13`, for which the inhibition was 0.13%. As to `CCCCCCN1CCS(=O)(=O)N(Cc2ccc(C(F)(F)F)cc2)C(C(=O)OC)C1` (configuration not stated), the inhibition is -2.85%.

For the compound `NCCCNC(=S)NCCCN(Cc1ccc(Cl)cc1)c1ccc(Br)cn1`, the inhibition was -4.09%. As for `O=C1CCCC(O)=C1N=Nc1ccc(S(=O)(=O)N2CCOCC2)cc1`, the inhibition was 32.3% (active). For `C=CCN1C(=O)[C@@H](CC(=O)NCC2CCCCC2)[C@]2(C(=O)OC)CCCCC=C12` the value was 20.8% (active); for `COc1cc(OC)cc(C(=O)NCC(=O)N2CCCCCCC2)c1`, 0.93%; for `C=CCN1C(=O)[C@H](CC(=O)N2CCN(C(=O)OCC)CC2)[C@@]2(C(=O)OCC)CCCC=C12`, 10.1%. For `COC(=O)C1=C(NC(=O)C(C)(C)C)CCS1` the value was 17.4% (active); for `COC(=O)[C@H](C(C)C)N(CCCc1cn(Cc2ccccc2)nn1)S(=O)(=O)c1ccc(F)cc1Br`, -3.32%; for `COc1ccccc1/C=C/CN1CCC(CO)(Cc2ccccc2)CC1`, -3.81%.

Regarding `COC(=O)C1CN(CC(C)C)CCS(=O)(=O)N1Cc1ccc(C)cc1` (configuration not stated), the inhibition was 5.08%. In the case of `C=C1C(C(C)C)N(C)C2=NC(c3ccccc3)CC(=O)N12` (configuration not stated), the inhibition was 6.93%. The same measure for `O=C(OC12CCCN(C1)/C(=C/c1ccccc1)C2)c1ccco1` (configuration not stated): 0.28%. The same measure for `COc1ccc2[nH]c3c(C)c4cc[n+](C)cc4c(C)c3c2c1`: 3.4%; for `CC1CCCN(Cc2nc3c(c(=O)n(C)c(=O)n3C)n2CC(=O)c2ccccc2)C1` (configuration not stated): 7.4%; for `Cc1nc2ccc(S(=O)(=O)NC(C(=O)N3CCCCCC3)C(C)C)cc2s1` (configuration not stated): -3.13%. The same measure for `COCCOC(=O)c1sc(=S)n(CCOC)c1N`: 35.8% (active); for `COC(=O)[C@]1(C#N)CC(=O)N(CC2CCCCC2)[C@@H]1c1ccccc1`: 2.31%; for `CCOc1ccc(-n2c(SCC(=O)Nc3cc(C)c(NC(=O)c4ccccc4)cc3OC)nnc2-c2cccs2)cc1`: -1.97%.

As for `Cc1cc(C)cc(NC(=S)NCCCN2CCOCC2)c1`, the inhibition was -2%.

Consider `Cc1ccc(S(=O)(=O)N2CCOCC2)cc1C(=O)Nc1ccccc1N1CCCC1`, for which the inhibition was 12.1%. The same measure for `CCC(=O)Nc1ccc2c(c1)C(=O)N(C)[C@H]1CC[C@H](CC(=O)NCCOC)O[C@@H]1CO2`: -4.02%. The same measure for `O=C(NC(=S)Nc1ccc(NC(=O)c2cccs2)cc1)c1ccc([N+](=O)[O-])cc1`: 26.9% (active). For `Cc1ccc(OCc2nnc(SC/C=C/c3ccccc3)n2Cc2ccco2)cc1` the value was 4.07%.
